{"source": "PubChem BioAssay (NCATS)", "note": "Records with an inconclusive call do not appear. Where a call stands in place of a potency, no number is given. Values without a mark were called inactive. Activity calls are given as the source filed them. Calls follow the shape of the dose curve; as a rule, active = well fitted cell-killing curve with a large enough effect; inconclusive = small, poorly fitted or top-dose-only effect, or effect the other way; inactive = flat fitted curve, though single readings scatter. *1 amine or outer side, *2 acyl side, *3 side chain or, on linkers, in order; H or OH if unused. Where a SMILES comes first, the peptide text is derived from it. Bridges are numbered along the chain shown (N, C = ends). [ ]: non-standard residue; d: D form. The star is where a group is joined. ξ: configuration not given here. X10 = NC1=NCCC(C(N[*:1])C(=O)[*:2])N1; ΔAla(3-NHCONH2) = NC(=O)NC=C(N)C(=O)O; ξβ3hOrn = NCCCC(N)CC(=O)*; Dap = NC[CH](N)C(=O)O", "data": [{"tested_on": "C33A", "test": "Primary qHTS to identify gynecologic anti-cancer compounds using libraries of approved drugs and bioactive compounds (AID 1345084); also: nearly all actives have a fitted effect of over 55% in size", "settings": "Gynecologic cancer cell panel viability, ATPlite luminescence, 48 h; series mostly up to 57.5 µM", "method_in_brief": "(§1)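 Cells, 1,000 per well, plated 16 h, then exposed 48 h at 37 C to compounds. Viability by ATPlite luminescence after 15 min at room temperature.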", "values": [{"molecule": "CC(=O)Nc1ccc(S(=O)(=O)Nc2cc(C)on2)cc1", "Potency": "inactive"}, {"molecule": "CCCCN(CCN(CCCC)C(=O)N1CCOCC1)C(=O)N1CCOCC1", "Potency": "inactive"}, {"molecule": "C[C@H]1C[C@H](O)c2ccsc2S1(=O)=O", "Potency": "inactive"}, {"molecule": "NC(=O)NS(=O)(=O)c1ccc(Cl)cc1", "Potency": "inactive"}, {"molecule": "Cn1c(=O)c2c(ncn2CC(=O)O)n(C)c1=O", "Potency": "inactive"}, {"molecule": "C[C@H]1NCc2cc(-c3ccc4c(=O)c(C(=O)O)cn(C5CC5)c4c3OC(F)F)ccc21", "Potency": "inactive"}, {"molecule": "Cc1nc(C2CCCCC2)c(-c2ccc(S(N)(=O)=O)c(F)c2)o1", "Potency": "inactive"}, {"molecule": "O=c1[nH]c(=O)n([C@H]2O[C@H](CO)[C@@H](O)[C@@H]2O)cc1/C=C\\Br", "Potency": "inactive"}, {"molecule": "COc1ccccc1OCC1CNC(=O)O1", "note": "(centres undefined)", "Potency": "inactive"}, {"molecule": "Nc1ccc([N+](=O)[O-])c(C(F)(F)F)c1", "Potency": "inactive"}, {"molecule": "N#CSCC(=O)O", "Potency": "inactive"}, {"molecule": "CCCCN(CCCC)C(C(N)=O)c1ccc(OC)cc1", "note": "(centres undefined)", "Potency": "inactive"}, {"molecule": "O=C(CCCl)NCCc1ccccc1", "Potency": "inactive"}, {"molecule": "O=[N+]([O-])c1ccc(-c2nc(-c3ccc(F)cc3)c(-c3ccncc3)[nH]2)cc1", "Potency": "inactive"}, {"molecule": "CCC(C(=O)NC(=O)NC(C)=O)c1ccccc1", "note": "(centres undefined)", "Potency": "inactive"}, {"molecule": "CCCC(=O)OCOC(=O)C1=C(C)NC(C)=C(C(=O)OC)C1c1cccc(Cl)c1Cl", "note": "(centres undefined)", "Potency": "inactive"}, {"molecule": "Cc1ccccc1C(=O)N1CC/C(=N\\OS(=O)(=O)O)c2ccc(Cl)cc21", "Potency": "inactive"}, {"molecule": "CC(NC(CCc1ccccc1)C(=O)O)C(=O)N1C(=O)N(C)CC1C(=O)O", "note": "(centres undefined)", "Potency": "inactive"}, {"molecule": "C1=CC2C3C=CC(C3)C2C1", "note": "(centres undefined)", "Potency": "inactive"}, {"molecule": "CC1CCCCN1CCCOC(=O)c1ccc(OC2CCCCC2)cc1", "note": "(centres undefined)", "Potency": "inactive"}, {"molecule": "CC(C(=O)O)c1ccc(/C=C2\\CCCCC2=O)cc1", "note": "(centres undefined)", "Potency": "inactive"}, {"molecule": "O=C(CO)[C@@H](O)[C@H](O)[C@@H](O)CO", "Potency": "inactive"}, {"molecule": "CC(=O)N(CC(O)CO)c1c(I)c(C(=O)NCCO)c(I)c(C(=O)NCC(O)CO)c1I", "note": "(centres undefined)", "Potency": "inactive"}, {"molecule": "O=C(O)[C@H](O)[C@@H](O)[C@H](O[C@@H]1O[C@H](CO)[C@H](O)[C@H](O)[C@H]1O)[C@H](O)CO", "Potency": "inactive"}, {"molecule": "CCCCC(O)/C=C(C)/C=C/C=C/C(=O)N1CCCC1=O", "note": "(centres undefined)", "Potency": "inactive"}, {"molecule": "Cc1ncc([N+](=O)[O-])n1C", "Potency": "inactive"}, {"molecule": "CCCN(CCC)C(=O)C(CCC(=O)OCCCN1CCN(CCOC(=O)Cc2c(C)n(C(=O)c3ccc(Cl)cc3)c3ccc(OC)cc23)CC1)NC(=O)c1ccccc1", "note": "(centres undefined)", "Potency": "inactive"}, {"molecule": "COC(=O)c1c(Cl)c(Cl)c(C(=O)OC)c(Cl)c1Cl", "Potency": "inactive"}, {"molecule": "NCCCC(N)CC(=O)NCC1NC(=O)C(CO)NC(=O)C(N)CNC(=O)C(C2CCN=C(N)N2)NC(=O)C(=CNC(N)=O)NC1=O", "note": "(stereo not drawn) (H-[Dap]S[Dap](ξβ3hOrn)[ΔAla(3-NHCONH2)][X10]; lactam 1-C; configuration not given here)", "activity change, negative = cytotoxicity": "15.1% [at 0.462 µM]"}, {"molecule": "CC(NN)c1ccccc1", "note": "(centres undefined)", "Potency": "inactive"}, {"molecule": "c1ccc2occc2c1", "Potency": "inactive"}, {"molecule": "CCCCCOc1ccc(C2SC(=O)NC2=O)cc1OCC", "note": "(centres undefined)", "Potency": "inactive"}, {"molecule": "CCCc1c2oc(C(=O)O)cc(=O)c2cc2c(=O)cc(C(=O)O)n(CC)c12", "Potency": "inactive"}, {"molecule": "COc1ccc2c(c1)CCCC2=O", "Potency": "inactive"}, {"molecule": "Cc1ccc(O)cc1", "Potency": "inactive"}, {"molecule": "CC(CCc1ccc2c(c1)OCO2)NN", "note": "(centres undefined)", "Potency": "inactive"}, {"molecule": "Cc1cc(=O)oc2cc(O[C@@H]3SC[C@@H](O)[C@H](O)[C@H]3O)ccc12", "Potency": "inactive"}]}, {"tested_on": "CAOV3", "test": "Primary qHTS to identify gynecologic anti-cancer compounds using libraries of approved drugs and bioactive compounds (AID 1345084)", "settings": "Gynecologic cancer cell panel viability, ATPlite luminescence, 48 h; series mostly up to 57.5 µM", "method_in_brief": "as §1", "values": [{"molecule": "CC(=O)Nc1ccc(S(=O)(=O)Nc2cc(C)on2)cc1", "Potency": "inactive"}, {"molecule": "CCCCN(CCN(CCCC)C(=O)N1CCOCC1)C(=O)N1CCOCC1", "Potency": "inactive"}, {"molecule": "C[C@H]1C[C@H](O)c2ccsc2S1(=O)=O", "Potency": "inactive"}, {"molecule": "NC(=O)NS(=O)(=O)c1ccc(Cl)cc1", "Potency": "inactive"}, {"molecule": "Cn1c(=O)c2c(ncn2CC(=O)O)n(C)c1=O", "Potency": "inactive"}, {"molecule": "C[C@H]1NCc2cc(-c3ccc4c(=O)c(C(=O)O)cn(C5CC5)c4c3OC(F)F)ccc21", "Potency": "inactive"}, {"molecule": "Cc1nc(C2CCCCC2)c(-c2ccc(S(N)(=O)=O)c(F)c2)o1", "Potency": "inactive"}, {"molecule": "O=c1[nH]c(=O)n([C@H]2O[C@H](CO)[C@@H](O)[C@@H]2O)cc1/C=C\\Br", "Potency": "inactive"}, {"molecule": "COc1ccccc1OCC1CNC(=O)O1", "note": "(centres undefined)", "Potency": "inactive"}, {"molecule": "Nc1ccc([N+](=O)[O-])c(C(F)(F)F)c1", "Potency": "inactive"}, {"molecule": "N#CSCC(=O)O", "Potency": "inactive"}, {"molecule": "CCCCN(CCCC)C(C(N)=O)c1ccc(OC)cc1", "note": "(centres undefined)", "Potency": "inactive"}, {"molecule": "O=C(CCCl)NCCc1ccccc1", "Potency": "inactive"}, {"molecule": "O=[N+]([O-])c1ccc(-c2nc(-c3ccc(F)cc3)c(-c3ccncc3)[nH]2)cc1", "Potency": "inactive"}, {"molecule": "CCC(C(=O)NC(=O)NC(C)=O)c1ccccc1", "note": "(centres undefined)", "Potency": "inactive"}, {"molecule": "CCCC(=O)OCOC(=O)C1=C(C)NC(C)=C(C(=O)OC)C1c1cccc(Cl)c1Cl", "note": "(centres undefined)", "Potency": "inactive"}, {"molecule": "Cc1ccccc1C(=O)N1CC/C(=N\\OS(=O)(=O)O)c2ccc(Cl)cc21", "Potency": "inactive"}, {"molecule": "CC(NC(CCc1ccccc1)C(=O)O)C(=O)N1C(=O)N(C)CC1C(=O)O", "note": "(centres undefined)", "Potency": "inactive"}, {"molecule": "C1=CC2C3C=CC(C3)C2C1", "note": "(centres undefined)", "Potency": "inactive"}, {"molecule": "CC1CCCCN1CCCOC(=O)c1ccc(OC2CCCCC2)cc1", "note": "(centres undefined)", "Potency": "inactive"}, {"molecule": "CC(C(=O)O)c1ccc(/C=C2\\CCCCC2=O)cc1", "note": "(centres undefined)", "Potency": "inactive"}, {"molecule": "O=C(CO)[C@@H](O)[C@H](O)[C@@H](O)CO", "Potency": "inactive"}, {"molecule": "CC(=O)N(CC(O)CO)c1c(I)c(C(=O)NCCO)c(I)c(C(=O)NCC(O)CO)c1I", "note": "(centres undefined)", "Potency": "inactive"}, {"molecule": "O=C(O)[C@H](O)[C@@H](O)[C@H](O[C@@H]1O[C@H](CO)[C@H](O)[C@H](O)[C@H]1O)[C@H](O)CO", "Potency": "inactive"}, {"molecule": "CCCCC(O)/C=C(C)/C=C/C=C/C(=O)N1CCCC1=O", "note": "(centres undefined)", "Potency": "inactive"}, {"molecule": "Cc1ncc([N+](=O)[O-])n1C", "Potency": "inactive"}, {"molecule": "CCCN(CCC)C(=O)C(CCC(=O)OCCCN1CCN(CCOC(=O)Cc2c(C)n(C(=O)c3ccc(Cl)cc3)c3ccc(OC)cc23)CC1)NC(=O)c1ccccc1", "note": "(centres undefined)", "Potency": "inactive"}, {"molecule": "COC(=O)c1c(Cl)c(Cl)c(C(=O)OC)c(Cl)c1Cl", "Potency": "inactive"}, {"molecule": "NCCCC(N)CC(=O)NCC1NC(=O)C(CO)NC(=O)C(N)CNC(=O)C(C2CCN=C(N)N2)NC(=O)C(=CNC(N)=O)NC1=O", "note": "(stereo not drawn) (H-[Dap]S[Dap](ξβ3hOrn)[ΔAla(3-NHCONH2)][X10]; lactam 1-C; configuration not given here)", "activity change, negative = cytotoxicity": "10.4% [at 0.462 µM]"}, {"molecule": "CC(NN)c1ccccc1", "note": "(centres undefined)", "Potency": "inactive"}, {"molecule": "c1ccc2occc2c1", "Potency": "inactive"}, {"molecule": "CCCCCOc1ccc(C2SC(=O)NC2=O)cc1OCC", "note": "(centres undefined)", "Potency": "inactive"}, {"molecule": "CCCc1c2oc(C(=O)O)cc(=O)c2cc2c(=O)cc(C(=O)O)n(CC)c12", "Potency": "inactive"}, {"molecule": "COc1ccc2c(c1)CCCC2=O", "Potency": "inactive"}, {"molecule": "Cc1ccc(O)cc1", "Potency": "inactive"}, {"molecule": "CC(CCc1ccc2c(c1)OCO2)NN", "note": "(centres undefined)", "Potency": "inactive"}, {"molecule": "Cc1cc(=O)oc2cc(O[C@@H]3SC[C@@H](O)[C@H](O)[C@H]3O)ccc12", "Potency": "inactive"}]}]}
